What all share (conditions): mRNA level, 48 h; actives raise or lower the signal
Read-out in assay [1]: Glutathione S-Transferase (GSTA2), GSTA2 (gene 2939)
Put plainly: LTEA_HepaRG_GSTA2: Life Technologies and Expression Analysis (LTEA) Assay for Glutathione S-Transferase (GSTA2) using HepaRG (AID 2283497). In short, it runs like this: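 qRT-PCR readout of GSTA2 transcript, normalized to three housekeeping genes, fitted bidirectionally against 0.5% DMSO baseline. Differentiated HepaRG cells received compound for 48 h at 8 concentrations (top 100 uM, half-log steps).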

Read-out in assay [2]: growth arrest and DNA damage 45 (GADD45G), GADD45G (gene 10912)
Put plainly: LTEA_HepaRG_GADD45G: Life Technologies and Expression Analysis (LTEA) Assay for growth arrest and DNA damage 45 (GADD45G) using HepaRG (AID 2283499). In short, it runs like this: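 HepaRG, 48 h exposure, top 100 uM, half-log 8-point series, 0.5% DMSO vehicle, duplicates. Readout: GADD45G transcript by qRT-PCR (Fluidigm array), housekeeping-normalised (ACTB/GAPDH/POLR2A). Bidirectional curve fit vs DMSO baseline.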

Read-out in assay [3]: Glutamate-cysteine ligase regulatory (GCLM), GCLM (gene 2730)
Put plainly: LTEA_HepaRG_GCLM: Life Technologies and Expression Analysis (LTEA) Assay for Glutamate-cysteine ligase regulatory (GCLM) using HepaRG (AID 2283500). The method, boiled down: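 HepaRG, 48 h dosing, 100 uM top, half-log x8, 0.5% DMSO vehicle. Readout: GCLM mRNA by TaqMan qRT-PCR, housekeeping-normalized (ACTB/GAPDH/POLR2A). Curves fit bidirectionally vs DMSO baseline.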

Read-out in assay [4]: Heat shock 70 kDa protein 1 (HSPA1A), gene 3303
Put plainly: LTEA_HepaRG_HSPA1A: Life Technologies and Expression Analysis (LTEA) Assay for Heat shock 70 kDa protein 1 (HSPA1A) using HepaRG (AID 2283502). The method, boiled down: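 HepaRG, 48 h exposure, 8-pt half-log CRC from 100 uM in 0.5% DMSO, duplicates. Readout: TaqMan qRT-PCR of HSPA1A mRNA, housekeeping-normalized (ACTB/GAPDH/POLR2A). Bidirectional fit vs 0.5% DMSO baseline.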

Read-out in assay [5]: Hypoxia-inducible factor 1-alpha (Homo sapiens) (UniProt Q16665)
Put plainly: LTEA_HepaRG_HIF1A: Life Technologies and Expression Analysis (LTEA) Assay for Hypoxia-inducible factor 1 (HIF1A) Trancription factor using HepaRG (AID 2283503). The method, boiled down:
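Gain- or loss-of-signal HIF1A mRNA changes are fitted against a DMSO baseline. HepaRG cultures receive eight concentrations, highest 100 uM, for 48 h in serum-free induction medium with 0.5% DMSO.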

Read-out in assay [6]: 3-Hydroxy-3-Methylglutaryl-CoA Synthase 2 (HMGCS2), HMGCS2 (gene 3158)
Kind of assay: LTEA_HepaRG_HMGCS2: Life Technologies and Expression Analysis (LTEA) Assay for 3-Hydroxy-3-Methylglutaryl-CoA Synthase 2 (HMGCS2) using HepaRG (AID 2283504). The method, boiled down:
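qRT-PCR read-out of HMGCS2 transcript, normalised to three housekeeping genes, in HepaRG cells after 48 h chemical exposure. Eight-point curves from 100 uM, half-log dilutions, 0.5% DMSO vehicle; gain or loss fitted relative to DMSO baseline.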

Read-out in assay [7]: HGF (gene 3082)
Kind of assay: LTEA_HepaRG_HGF: Life Technologies and Expression Analysis (LTEA) Assay for Hepatocyte Growth Facto (HGF) using HepaRG (AID 2283505). The method, boiled down:
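HepaRG, 48 h dosing, 8-pt half-log series from 100 uM in 0.5% DMSO, duplicates. Readout: TaqMan qRT-PCR of HGF mRNA, housekeeping-normalized; bidirectional curve fit vs DMSO baseline.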

Read-out in assay [8]: Insulin Like Growth Factor 1 (IGF1), IGF1 (gene 3479)
Kind of assay: LTEA_HepaRG_IGF1: Life Technologies and Expression Analysis (LTEA) Assay for Insulin Like Growth Factor 1 (IGF1) using HepaRG (AID 2283506). The method, boiled down: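 qRT-PCR readout of IGF1 mRNA, normalized to three housekeeping genes, after 48 h chemical exposure of HepaRG cells. Concentrations: 8-point half-log series, top 100 uM, 0.5% DMSO vehicle. Gain or loss fitted against DMSO baseline.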

Read-out in assay [9]: Intercellular Adhesion Molecule 1 (ICAM1), ICAM1 (gene 3383)
Kind of assay: LTEA_HepaRG_ICAM1: Life Technologies and Expression Analysis (LTEA) Assay for Intercellular Adhesion Molecule 1 (ICAM1) using HepaRG (AID 2283507). The method, boiled down:
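HepaRG, 48 h exposure, 8-pt half-log series from 100 uM, 0.5% DMSO vehicle, duplicates. Readout: TaqMan qRT-PCR mRNA, housekeeping-normalized (ACTB/GAPDH/POLR2A). Bidirectional curve fit vs DMSO baseline.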

Read-out in assay [10]: Insulin-like growth factor-binding protein 1 (IGFBP1), IGFBP1 (gene 3484)
Put plainly: LTEA_HepaRG_IGFBP1: Life Technologies and Expression Analysis (LTEA) Assay for Insulin-like growth factor-binding protein 1 (IGFBP1) using HepaRG (AID 2283508). In short, it runs like this: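 qRT-PCR mRNA read-out (TaqMan, Fluidigm array), normalised to three housekeeping genes; HepaRG cells, 48 h exposure, 8-pt half-log series from 100 uM, 0.5% DMSO vehicle; bidirectional curve fit vs DMSO baseline.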

Read-out in assay [11]: Interleukin 6 Receptor (IL6R), IL6R (gene 3570)
Kind of assay: LTEA_HepaRG_IL6R: Life Technologies and Expression Analysis (LTEA) Assay for Interleukin 6 Receptor (IL6R) using HepaRG (AID 2283510). The method, boiled down: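 HepaRG, 48 h exposure, 8-pt half-log series, top 100 uM, 0.5% DMSO vehicle, duplicates. Read-out: TaqMan qRT-PCR of IL6R transcript, housekeeping-gene normalized. Gain or loss fitted relative to DMSO baseline.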

Read-out in assay [12]: Potassium channel subfamily K member 1 (KCNK1), KCNK1 (gene 3775)
Put plainly: LTEA_HepaRG_KCNK1: Life Technologies and Expression Analysis (LTEA) Assay for Potassium channel subfamily K member 1 (KCNK1) using HepaRG (AID 2283511). The method, boiled down:
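HepaRG, 48 h exposure, 8-pt half-log series top 100 uM, 0.5% DMSO vehicle, duplicates. Readout: KCNK1 transcript by qRT-PCR (Fluidigm array), housekeeping-normalized; bidirectional curve fit relative to DMSO baseline.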

Read-out in assay [13]: Keratin 19 (KRT19), KRT19 (gene 3880)
Kind of assay: LTEA_HepaRG_KRT19: Life Technologies and Expression Analysis (LTEA) Assay for Keratin 19 (KRT19) using HepaRG (AID 2283512). In short, it runs like this:
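HepaRG, 48 h chemical exposure, 8-pt half-log CRC from 100 uM, 0.5% DMSO vehicle, duplicates. Readout: TaqMan qRT-PCR of KRT19 mRNA, housekeeping-normalized (ACTB/GAPDH/POLR2A). Bidirectional fit vs DMSO baseline.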

Read-out in assay [14]: Lipase C (LIPC), LIPC (gene 3990)
Kind of assay: LTEA_HepaRG_LIPC: Life Technologies and Expression Analysis (LTEA) Assay for Lipase C (LIPC) using HepaRG (AID 2283514). In short, it runs like this:
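HepaRG, 48 h exposure, 8-pt half-log series from 100 uM in 0.5% DMSO, duplicates. Readout: LIPC mRNA by Fluidigm qRT-PCR, housekeeping-normalized (ACTB/GAPDH/POLR2A). Gain or loss fitted bidirectionally against DMSO baseline.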

Read-out in assay [15]: Lipoprotein lipase (LPL), LPL (gene 4023)
Kind of assay: LTEA_HepaRG_LPL: Life Technologies and Expression Analysis (LTEA) Assay for Lipoprotein lipase (LPL) using HepaRG (AID 2283515). The method, boiled down:
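HepaRG, 48 h exposure, 8-pt half-log dilutions from 100 uM, 0.5% DMSO vehicle, duplicates; qRT-PCR (Fluidigm array) of LPL mRNA vs housekeeping genes; bidirectional curve fit relative to DMSO baseline.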

Read-out in assay [16]: MicroRNA 122 (MIR122), gene 406906
Kind of assay: LTEA_HepaRG_MIR122: Life Technologies and Expression Analysis (LTEA) Assay for MicroRNA 122 (MIR122) using HepaRG (AID 2283516). Also: the transcript read is the microRNA miR-122. The method, boiled down: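 qRT-PCR read-out (TaqMan, Fluidigm array), normalized to three housekeeping genes; HepaRG cells dosed 48 h at 8 concentrations up to 100 uM in 0.5% DMSO, duplicate; gain or loss fitted against DMSO baseline.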

Read-out in assay [17]: matrix metalloproteinase-10 (MMP10), MMP10 (gene 4319)
Put plainly: LTEA_HepaRG_MMP10: Life Technologies and Expression Analysis (LTEA) Assay for matrix metalloproteinase-10 (MMP10) using HepaRG (AID 2283517). The method, boiled down:
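Transcript levels come from Fluidigm qRT-PCR normalized to three housekeeping genes, with curves fitted bidirectionally against 0.5% DMSO. Human HepaRG cells were dosed for 48 hours at concentrations up to 100 uM.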

Read-out in assay [18]: MYC, MYC (gene 4609)
Put plainly: LTEA_HepaRG_MYC: Life Technologies and Expression Analysis (LTEA) Assay for MYC using HepaRG (AID 2283518). In short, it runs like this:
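qRT-PCR read-out of MYC transcript (Fluidigm TaqMan, housekeeping-normalized) after 48 h chemical exposure of HepaRG cells; eight concentrations, top 100 uM, half-log steps. Bidirectional curve fitting against 0.5% DMSO vehicle baseline.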

Read-out in assay [19]: Cytochrome P450 4A22 (Homo sapiens) (UniProt Q5TCH4)
Kind of assay: LTEA_HepaRG_CYP4A22: Life Technologies and Expression Analysis (LTEA) Assay for Cytochrome P450 4A22 (CYP4A22) using HepaRG (AID 2283495). In short, it runs like this: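 HepaRG, 48 h post-plating -> serum-free induction medium; dosed 48 h, duplicate, 8 conc. (100 uM top, half-log), 0.5% DMSO. Readout: CYP4A22 mRNA by qRT-PCR, ACTB/GAPDH/POLR2A normalization; gain/loss fit relative to DMSO.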

Read-out in assay [20]: Cytochrome P450 7A1 (Homo sapiens) (UniProt P22680)
Put plainly: LTEA_HepaRG_CYP7A1: Life Technologies and Expression Analysis (LTEA) Assay for Cytochrome P450 7A1 (CYP7A1) using HepaRG (AID 2283496). In short, it runs like this:
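Using 0.5% DMSO as vehicle and baseline, chemicals were tested in duplicate over an 8-point range from 100 uM on HepaRG cells for 48 h; qRT-PCR signals were normalised to ACTB, GAPDH and POLR2A.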

Activity calls are given as the source filed them. The calls were made as follows: active = hit-call score of the fitted dose curve at least 0.9, where 1 is the maximum; inactive = score below 0.9.

Hypoxia-inducible factor 1-alpha (Homo sapiens), sequence (Q16665 whole entry, looked up): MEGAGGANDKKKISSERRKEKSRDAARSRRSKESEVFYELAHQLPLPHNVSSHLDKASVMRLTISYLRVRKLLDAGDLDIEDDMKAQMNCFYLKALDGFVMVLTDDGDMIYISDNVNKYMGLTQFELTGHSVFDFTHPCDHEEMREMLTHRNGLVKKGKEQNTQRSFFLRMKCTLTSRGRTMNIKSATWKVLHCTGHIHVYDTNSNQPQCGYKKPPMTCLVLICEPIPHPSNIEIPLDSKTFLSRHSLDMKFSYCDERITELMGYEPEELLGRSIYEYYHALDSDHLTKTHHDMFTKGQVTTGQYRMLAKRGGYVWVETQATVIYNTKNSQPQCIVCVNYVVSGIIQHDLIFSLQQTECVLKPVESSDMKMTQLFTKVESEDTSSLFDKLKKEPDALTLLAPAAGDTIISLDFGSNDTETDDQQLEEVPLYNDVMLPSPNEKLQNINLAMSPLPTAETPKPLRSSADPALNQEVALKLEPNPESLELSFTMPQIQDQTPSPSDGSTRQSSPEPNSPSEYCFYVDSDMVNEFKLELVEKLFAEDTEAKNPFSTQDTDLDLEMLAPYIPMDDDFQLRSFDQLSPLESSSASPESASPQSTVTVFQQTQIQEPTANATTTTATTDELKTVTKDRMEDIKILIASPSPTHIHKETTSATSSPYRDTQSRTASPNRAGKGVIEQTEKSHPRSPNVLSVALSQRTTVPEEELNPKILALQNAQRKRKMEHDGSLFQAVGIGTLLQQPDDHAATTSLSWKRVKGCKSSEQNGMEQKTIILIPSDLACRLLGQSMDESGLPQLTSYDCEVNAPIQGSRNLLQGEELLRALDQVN

As usually defined, the AC50 is the midpoint of the concentration-response curve, whichever way the signal moves. Turning to `C[C@@H]1C[C@@H]([C@H](O)CC2CC(=O)NC(=O)C2)C(=O)[C@@H](C)C1`, the AC50 in [1] was 26.6 µM (active); in [2], 2.24 µM (active); in assay [3] it was 17.9 µM (active); in assay [4], 30.6 µM (active); in assay [5], 9.18 µM (active); in assay [6], 27 µM (active). In addition, the AC50 in assay [7] is 71.7 µM (active); in assay [8], 9.09 µM (active); in assay [9], 11.9 µM (active); in assay [10] it was 22.3 µM (active); in assay [12], 12.2 µM (active); in assay [13], 12.5 µM (active). Further, the half-maximal activity concentration (AC50) in assay [14] was 20 µM (active); in assay [15], 92.2 µM (active); in assay [16] it was 10.6 µM (active); in assay [18] it was 13.9 µM (active). In addition, the call in assay [11] and in assay [17] was inactive.

Consider `CC(C)(c1ccccc1)c1ccc(O)c(C(C)(C)c2ccccc2)c1`, for which the half-maximal activity concentration (AC50) was 70.4 µM (active) in assay [19]; 58.2 µM (active) in assay [20]; 50 µM (active) in assay [3]; 50 µM (active) in [4]; 90.2 µM (active) in assay [5]; 71.5 µM (active) in assay [6]. Moreover, the AC50 is 50 µM (active) in assay [8]; 50 µM (active) in assay [9]; 61.7 µM (active) in [14]; 78 µM (active) in assay [16]; 50 µM (active) in assay [18]. The outcome in [1], in [2], in assay [7], in assay [10], in assay [11] and in [12] was inactive. Besides, the outcome in [13], in [15] and in assay [17] was inactive.
